A selection: hits, their analogues and other compounds. The true share with any hit is near 13%.
CHOP inh – inhibitors of CHOP induction in ER stress response | CHO-K1 CHOP-promoter luciferase, tunicamycin-induced, 15-18 h | inhibition, % at 10 µM | 220,000 compounds, 3.8% hits;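 active means compounds that reduced the stress-induced luciferase reporter signal by more than about 70% of percent inhibition, limit read from the data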
RAM network inh – yeast RAM network inhibition | S. cerevisiae dse1pr::URA3 reporter, 5-FOA growth OD615, 2 d; analog-sensitive cbk1-as2 kinase mutant strain | 190,000 compounds, 1.8% hits | inhibition, % at 50 µM;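 active means inhibition above a set limit, 3 SD over mean compound inhibition, cut at about 8.4% in these data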;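 further: inhibition rescues growth on 5-FOA so higher OD means more RAM inhibition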
Lmaj promast – Leishmania major promastigote growth inhibition; Leishmania major promastigotes, resazurin fluorescence viability; inhibition, % at 10 µM; 200,000 compounds, 9% hits; AID 1063; in the data active means inhibition above about 50%;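 further: promastigotes grown with compound for 44 hours at 28 °C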
WT yeast gro inh – growth inhibition of WT yeast, mitochondrial fusion screen; mitochondrial fusion phenotypic screen, WT strain; inhibition, % at 10 µM; 190,000 compounds, 2.1% hits; in the data active means inhibition above about 58%; tested in S. cerevisiae
Each line names hits and unclear results; the compound was inactive in the other large screens.

CC1=CC2=NC(=O)/C(=C\c3cccn3CCOc3cc(C)ccc3C)C(=N)N2O1	Lmaj promast 53
O=C(c1cccc(C(=O)N2CCN(Cc3ccccc3)CC2)c1)N1CCN(Cc2ccccc2)CC1	none
COC(=O)c1ccc(C(=O)OC)c(NC(=O)CSCc2ccc(Br)cc2)c1	RAM network inh 11
CCOC(=O)CC(=O)CSc1nc(C)cc(C)c1C#N	none
COc1ccc(C(=O)Nc2c(C)ccc3nsnc23)cc1[N+](=O)[O-]	Lmaj promast 82.6
CCN(CC)c1ccc(/C=N/NC(=O)c2cccc(S(=O)(=O)N3CCOCC3)c2)cc1	Lmaj promast 73
COC(=O)c1cc(Cl)nc2ccccc12	none
Cc1ccccc1S(=O)(=O)c1c(C)cc(C)n(CC(C)C)c1=O	CHOP inh 86, Lmaj promast 91, WT yeast gro inh 68
OCCSc1nc(N2CCOCC2)nc(N2CCOCC2)n1	none
CN1CCN(CCCCOc2ccccc2C=O)CC1	Lmaj promast 100
COC(=O)CN(C#N)c1nc(NC(C)C)nc(NC(C)C)n1	none
Cc1ccc(C(=O)CN(C(=O)c2ccc(Cl)cc2)N2C(=O)c3ccccc3C2=O)cc1	none
CC(C)NS(=O)(=O)c1ccc(OCC(=O)Nc2ccc3c(c2)OCO3)c(Cl)c1	CHOP inh 70
CN(c1ccccc1)S(=O)(=O)c1ccc(C(=O)N2CCc3ccccc3C2)cc1	Lmaj promast 96
C(=C/c1ccnc2nc(SC/C=C/c3ccccc3)nn12)/c1ccccc1	none
Cc1ccccc1N1C(=O)C(Cc2ccc(F)cc2)S/C1=C(\C#N)C(N)=O (configuration not stated)	none (no result: RAM network inh, Lmaj promast, WT yeast gro inh)
COc1cccc(-c2nn(-c3ccccc3)cc2C(=O)OCC(=O)Nc2ncc(Cl)cc2Cl)c1	none
S=C(Nc1ccc(Cl)cc1)Nc1cccc2cnccc12	WT yeast gro inh 62
CC(=O)c1ccc(OCC(O)CN2C(C)CCCC2C)cc1 (configuration not stated)	Lmaj promast 72
CC1(C)Cc2c(c(-c3ccco3)nc3sc4c(NCCCO)ncnc4c23)CO1	none (no result: RAM network inh, Lmaj promast, WT yeast gro inh)
O=C1c2cccc3cccc(c23)C(=O)N1CCN1CCN(CC(O)COc2ccccc2)CC1 (configuration not stated)	Lmaj promast 97
Cc1cc(C(=O)C(=O)O)c(C)n1-c1ccc(Cl)c(Cl)c1	none
Cc1nn(-c2ccccc2)c(C)c1/C=C/C(=O)OC(C)C(=O)Nc1ncc(Cl)cc1Cl (configuration not stated)	none
CC(=O)Nc1ccc(NC(=O)Cn2c(=O)n(-c3ccc(F)cc3)c(=O)c3oc4ccccc4c32)cc1	none
O=C(Cn1nc(Cc2ccncc2)c2ccccc2c1=O)Nc1cccnc1Cl	none (no result: RAM network inh, Lmaj promast, WT yeast gro inh)
O=C(NCc1cccnc1)c1ccc(Br)s1	none (no result: RAM network inh, Lmaj promast, WT yeast gro inh)
CCc1ccc(NC(=O)C(C)OC(=O)c2ccc(NS(=O)(=O)c3ccc(C)c([N+](=O)[O-])c3)cc2)cc1 (configuration not stated)	Lmaj promast 64
CCCCCCCCOC(=O)CCn1[nH]c(=O)c2ccccc2c1=O	WT yeast gro inh 79.6
COc1ccc(OC(=O)c2cnc3n(c2=O)CCS3)cc1	none (no result: RAM network inh, Lmaj promast, WT yeast gro inh)
Nc1ccc(N2CCCCC2)c(Cl)c1	none
Cc1cc(N2C(=O)C3C4CC(C(Br)C4Br)C3C2=O)no1 (configuration not stated)	none
O=C(O)c1nn(-c2ccccc2)nc1-c1nn(-c2ccccc2)nc1C(=O)O	RAM network inh 8.9
CCOCCCNC(=S)N1CCC(NC(=O)C23CC4CC(CC(C4)C2)C3)CC1	Lmaj promast 63
CCCCn1c(=O)[nH]c(=O)c2c1nc(-c1ccc(C(F)(F)F)cc1)n2C	none
O=C(Nc1cccc(F)c1)c1cccnc1NCCc1ccccc1	none
CCC(C)NC(=O)C1CCCN1S(=O)(=O)c1ccc(Cl)cc1 (configuration not stated)	none
NS(=O)(=O)c1cccc(NC(=O)COC(=O)Cc2ccc(Cl)cc2)c1	none
COc1cc(OC)cc(C(=O)NCCCN2CCN(CCCNC(=O)c3cc(OC)cc(OC)c3)CC2)c1	none
CC(Oc1ccccc1)C(=O)NNC(=O)c1ccccn1 (configuration not stated)	Lmaj promast 79
COc1ccc2c(c1)NC(c1ccc(N(C)C)cc1)c1cccn1-2 (configuration not stated)	none (no result: RAM network inh, Lmaj promast, WT yeast gro inh)
CC(CCc1ccccc1)NC(=O)c1ccccc1 (configuration not stated)	none
COc1cc(C(=O)ON=C2C=C(C)C(=O)C(C)=C2)cc(OC)c1OC	Lmaj promast 89
CC(C)Oc1cccc(C(=O)C2CCCN(Cc3ccc4nonc4c3)C2)c1 (configuration not stated)	Lmaj promast 83
COCC1CCCN(Cc2nc(C(c3ccccc3)c3ccccc3)no2)C1 (configuration not stated)	none
CC(C)OC(=O)N(C)c1ccc(C(O)(C(F)(F)F)C(F)(F)F)cc1	Lmaj promast 100
CSc1nc(Sc2ccccc2Cl)c2ccccc2n1	WT yeast gro inh 68
COc1cc(C)ccc1OCCCCN1CC(C)OC(C)C1 (configuration not stated)	Lmaj promast 96.9
CC(=O)c1ccc(OCC(O)CN2CCC(C)CC2)cc1 (configuration not stated)	Lmaj promast 88
Cn1c(=O)cc(-c2ccccc2)c2ccccc21	CHOP inh 80
Cn1cc(C(=O)c2ccc(Cl)cc2Cl)cc1C(=O)N/N=C(\N)COc1ccc(Cl)cc1Cl	Lmaj promast 100
CC(CCc1ccccc1)NC(=O)CSc1cccc[n+]1[O-] (configuration not stated)	none
O=C(O)c1cccc(-c2ccc(/C=N/NC(=O)C3COc4ccccc4O3)o2)c1 (configuration not stated)	none
CCCC/C(C)=N/NC(=O)c1cn(-c2ccccc2)nc1-c1ccccc1	none
CC(C)CC(=O)NC(=S)NNC(=O)c1ccc([N+](=O)[O-])cc1	none
c1ccc(-c2noc(-c3ccc4c(c3)OCO4)n2)nc1	WT yeast gro inh 64 (no result: CHOP inh)
Cc1ccc(C(=O)/C=C/c2cn(CN3CCN(C)CC3)c3ccccc23)cc1	CHOP inh 82, WT yeast gro inh 84
CCCOc1c(Br)cc(C2C3=C(CCCC3=O)N(C)C3=C2C(=O)CCC3)cc1OC	Lmaj promast 97.2

Screens (PubChem BioAssay)
